Inconclusive results are not listed. A number with no mark means an inactive call. Activity calls are given as the source filed them. The call rests on the fitted dose curve; in most records, active means well fitted inhibition curve with a large enough effect; inconclusive means small, poorly fitted or top-dose-only effect; inactive means no such curve, though single readings can be large or run the other way.
test system: Zika virus NS2B-NS3 protease (linked construct); test: Primary screen NINDS Rhodamine qHTS for Zika virus inhibitors (AID 1347160); conditions: purified NS2B-NS3 protease, Rhodamine110 substrate fluorescence; series mostly up to 57.1 µM; activity change, negative = inhibition: at the top concentration; further: nearly all actives have a fitted effect of over 55% in size
In short: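 Percent inhibition, normalized to uninhibited and enzyme-free controls, is fitted to a 4-parameter Hill equation. Fluorescence change comes from a 15-min cleavage of 1.5 microM bis-peptide Rhodamine110 substrate by 25 nM linked NS2B-NS3 at room temperature.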
On the % scale 0 is the no-effect control and ±100 the full control effect.

Row | Structure (SMILES) | activity change, negative = inhibition | outcome
1 | CC(C)CCNC(=O)c1ccc2c(c1)nc(Nc1n[nH]c3ccc(-c4ccccc4OC(F)(F)F)cc13)n2C1CCC(O)CC1 (stereo not given) | -13.9% | –
2 | Cc1nc2cc(C(=O)NCc3ccccn3)nn2c(C)c1Cc1cccc(Cl)c1 | -6.25% | –
3 | CNCCCC1(c2ccccc2)OC(C)(C)c2ccccc21 (stereo not given) | – | inactive
4 | CC(=O)C1(C)CCC2C3C=C(C)C4=CC(=O)CCC4(C)C3CCC21C (stereo not given) | -18.3% | –
5 | COc1nc2ccc(Br)cc2cc1[C@@H](c1ccccc1)[C@@](O)(CCN(C)C)c1cccc2ccccc12 | – | inactive
6 | CC[C@@H](C)Nc1cc(C(=O)NC2CC3CCC(C2)N3c2ccc(C(=O)C3CC3)cn2)c(C)cc1C(N)=O (stereo not given in full) | 24.4% | –
7 | Nc1ncnc2c1nc(Cl)n2C1OC2COP(=O)(O)OC2C1O (stereo not given) | 18.5% | –
8 | O=C(NS(=O)(=O)c1ccc(Br)s1)c1ccc(Cl)cc1Cl | -17.3% | –
9 | C=CC(=O)N1CCC(Oc2cc3c(Nc4ccc(Cl)c(Cl)c4F)ncnc3cc2OC)CC1 | -1.12% | –
10 | C/C=C/C=C/C(=O)O[C@@H]1C=C2COC(=O)[C@]2(O)[C@@]2(C)CCCC(C)(C)[C@H]12 | – | inactive [at 33.1 µM]
